Inconclusive results are not listed. Activity calls are given as the source filed them. Rule as the data show it, unless noted: active = inhibition above about 80%; inactive = the rest.
Tests used:
[1] = sensitizers of A549 cells to miR-34 induction, primary screen, imaging, A549 dox-inducible miR-34, nuclei and caspase counts (AID 1347080;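 active = compounds whose cell count with miR-34 switched on is under 0.7 times the count with it off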); details: A549 miR-34 inducible, Hoechst nuclei count, 48 h
[2] = SU-DIPG-XXV glioma cell viability, MIPE5.0 library, qHTS (AID 1347068; cut-off not given, nearly all actives have IC50 up to about 30 µM)
[3] = LFS_MB_P medulloblastoma growth inhibition, cell-based, chromothripsis tumors, cisplatin or BGB combos (AID 1671449); details: LFS_MB_P medulloblastoma cells;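 also: cells exposed for 96 hours; 0% = vehicle DMSO and 100% = killing by high DMSO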
[4] = HDN33 neuroblastoma growth inhibition, cell-based, chromothripsis tumors, cisplatin or BGB combos (AID 1671450); details: HDN33 neuroblastoma cells, stronger effect = higher value;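 also: cells exposed to compound for four days; 0% = vehicle DMSO and 100% = cell killing by high DMSO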
[5] = ICB984 medulloblastoma cell growth inhibition, synergistic combos for chromothripsis tumors, cisplatin or BGB combos (AID 1671451; call rule not given here;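 also: cells exposed for 96 hours before readout; 0% = vehicle DMSO and 100% = killing by high DMSO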); details: ICB984 medulloblastoma cells, drug combinations, stronger effect = higher value
[6] = LFS_MB_1R medulloblastoma cell growth inhibition, synergistic combos for chromothripsis tumors, cisplatin or BGB combos (AID 1671452); details: LFS_MB_1R medulloblastoma cells, stronger effect = higher value;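 also: cells exposed for 96 hours before readout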
[7] = HTB85 osteosarcoma cell growth inhibition, synergistic combos for chromothripsis tumors, BGB or cisplatin IC20 combos (AID 1671453); details: HTB85 osteosarcoma cells, drug combinations, stronger effect = higher value;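 also: cells exposed for 96 hours before readout; 0% = vehicle DMSO and 100% = high DMSO killing control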
[8] = CRL2098 osteosarcoma cell growth inhibition, synergistic combos for chromothripsis tumors, BGB or cisplatin IC20 combos (AID 1671454); details: CRL2098 osteosarcoma cells, drug combinations, stronger effect = higher value;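 also: cells exposed for 96 h before readout; 0% = vehicle DMSO and 100% = killing by high DMSO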
[9] = HD-MB03 medulloblastoma cell growth inhibition, synergistic combos for chromothripsis tumors, BGB or cisplatin IC20 combos (AID 1671455; in the data active = inhibition above about 83%;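 also: 0% = vehicle DMSO and 100% = high DMSO as cytotoxic control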); details: HD-MB03 medulloblastoma cells, stronger effect = higher value
[10] = UWB1.289 ovarian carcinoma cell growth inhibition, synergistic combos for chromothripsis tumors, BGB or cisplatin combos (AID 1671456); details: UWB1.289 ovarian carcinoma cells, stronger effect = higher value;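 also: cells exposed to compound for four days; 0% = vehicle DMSO and 100% = killing by high DMSO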
[11] = LFS_MB_2R medulloblastoma cell growth inhibition, synergistic combos for chromothripsis tumors, cisplatin combos (AID 1671457); details: LFS_MB_2R medulloblastoma cells, stronger effect = higher value;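 also: cells exposed to compound for four days before readout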
[12] = MDA-MB-436 breast carcinoma cell growth inhibition, synergistic combos for chromothripsis tumors, BGB or cisplatin combos (AID 1671458; call rule not given here;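 also: cells exposed for 96 hours; 0% = vehicle DMSO and 100% = killing by high DMSO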); details: MDA-MB-436 breast carcinoma growth inhibition, drug combinations, stronger effect = higher value
[13] = UWB1.289_BRCA1 ovarian cancer growth, cell-based, BGB or cisplatin combinations (AID 1671459); details: UWB1.289 BRCA1 ovarian carcinoma, drug combinations, stronger effect = higher value
[14] = human astrocyte viability loss, single and combined drugs, cytotoxicity control for chromothriptic childhood tumor combination screen, cell-based, BGB or cisplatin IC20 combos (AID 1671460); details: Human astrocytes, drug combinations, stronger effect = higher value;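 also: cells exposed to compounds for 96 hours before viability readout; 0% = vehicle and 100% = killing control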
[15] = growth inhibition of BT084 medulloblastoma cells, cell-based, ICGC_MB145, cisplatin and BGB IC40 combos (AID 1671461); details: drug combinations, stronger effect = higher value;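 also: cells exposed to drugs for 96 hours; 0% = vehicle DMSO and 100% = high DMSO full killing control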
[16] = growth inhibition of RCMB18 medulloblastoma cells, cell-based, cisplatin and BGB IC40 combos (AID 1671462); details: stronger effect = higher value;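 also: cells exposed to compound for four days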
[17] = growth inhibition of CRL1545 osteosarcoma cells, cell-based, cisplatin and BGB IC20 combos (AID 1671464); details: stronger effect = higher value;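 also: cells exposed to compound for 96 hours before readout; 0% = vehicle DMSO and 100% = high DMSO killing control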
[18] = stronger effect = lower value, cell number ratio, induced over uninduced
[19] = measured here: relative caspase fold change +Dox/-Dox
[20] = measured here: total cells with miR-34 induction, stronger effect = lower value
[21] = measured here: total cells without miR-34 induction
[22] = measured here: combination with BGB IC40, at 0.05 µM
[23] = measured here: with BGB IC20 combination, at 0.5 µM
[24] = measured here: with cisplatin IC20 combination, at 0.5 µM
[25] = measured here: combination with cisplatin, at 0.5 µM
[26] = measured here: combination with cisplatin, at 5 µM

With `O=C(O)CCCCCC[C@@H]1[C@@H](CC[C@@H](O)CCc2cccc(C(F)(F)F)c2)[C@H](O)C[C@@H]1O` the fold change [1, 18] was 1.13 (inactive), the fold change [1, 19] was 1.38 and the cell count [1, 20] was 6150. It also gave a cell count [1, 21] of 5440.
For `CC(C)CCCC(C)NC(C)C` (stereo not drawn), the fold change [1, 18] was 0.993 (inactive), the fold change [1, 19] was 0.874 and the cell count [1, 20] was 8610. The cell count [1, 21] was 8670.
For `O=C(O)c1ccccc1-c1ccc(/C=c2\sc3nc4cc(Br)cnc4n3c2=O)o1`, the outcome [2] was “inactive”.
In the case of `CS(=O)(=O)c1ccc(-c2nnc(/C=C/c3nnc(-c4ccc(C#N)cc4)o3)n2-c2ccccc2Cl)nc1`, the outcome [2] is reported as “inactive”, the inhibition ([3]; at 0.5 µM, stronger effect = higher value) is reported as 1.48% (inactive) and the inhibition ([3]; measured here: combination with BGB IC20, at 0.005 µM) is reported as 2.99%. It also gave an inhibition ([3]; measured here: combination with BGB IC40, at 0.005 µM) of 6.48%, an inhibition [3, 22] of 30.7% and an inhibition ([3]; measured here: combination with cisplatin, at 0.5 µM, stronger effect = higher value) of -5.01%. For the same compound, the inhibition ([3]; measured here: combination with cisplatin, at 5 µM, stronger effect = higher value) was -36.6%, the inhibition ([4]; BGB combo, at 5 µM) was 21% and the inhibition ([4]; at 0.5 µM) was 30.9% (inactive). For the same compound, the inhibition ([4]; cisplatin combo, at 5 µM) was 23.5%, the inhibition [4, 23] was 33.7% and the inhibition [4, 24] was 23.2%. It also gave an inhibition ([4]; single agent, at 5 µM) of 31.3%, an inhibition ([5]; BGB IC20 combo, at 0.005 µM) of -3.28% and an inhibition ([5]; BGB IC40 combo, at 0.005 µM) of -14.7%. The inhibition ([5]; BGB IC40 combo, at 0.05 µM) was -5.67%, the inhibition ([5]; at 0.5 µM) was -26.5% (inactive) and the inhibition ([5]; cisplatin combo, at 0.05 µM) was -9.85%. For the same compound, the inhibition ([5]; cisplatin combo, at 0.5 µM) was -33.8%, the inhibition ([5]; cisplatin combo, at 5 µM) was -19.1% and the inhibition ([5]; measured here: 5 uM single agent, at 5 µM) was -5.85%. The inhibition ([6]; at 0.5 µM) was -3.64% (inactive), the inhibition [6, 22] was 0.706% and the inhibition [6, 25] was -21.2%. The inhibition [6, 26] was -35.8%, the inhibition ([7]; at 0.5 µM) was 15.7% (inactive) and the inhibition ([7]; measured here: with BGB IC20, at 0.5 µM) was 7.63%. It also gave an inhibition ([7]; measured here: with BGB IC20, at 5 µM) of -0.396%, an inhibition ([7]; measured here: with cisplatin IC20, at 0.5 µM) of 4.78% and an inhibition ([7]; measured here: with cisplatin IC20, at 5 µM) of 9.69%. For the same compound, the inhibition ([7]; single agent, at 5 µM) was 38.8%, the inhibition ([8]; at 0.5 µM) was 7.89% (inactive) and the inhibition ([8]; measured here: combination with BGB at IC20, at 0.5 µM) was 3.4%. For the same compound, the inhibition ([8]; measured here: combination with cisplatin at IC20, at 0.5 µM) was 15.6%, the inhibition ([9]; at 0.5 µM) was 11.5% (inactive) and the inhibition ([9]; measured here: combo with BGB at IC20, at 0.5 µM) was 0.481%. The inhibition ([9]; measured here: combo with cisplatin at IC20, at 0.5 µM) was 19.9%, the inhibition ([10]; at 0.5 µM) was 15.3% (inactive) and the inhibition ([10]; measured here: inhibition with BGB combination, at 0.05 µM) was 0.045%. For the same compound, the inhibition ([10]; measured here: inhibition with cisplatin combination, at 0.05 µM) was 15.1%, the inhibition ([11]; at 0.5 µM) was -0.5% (inactive) and the inhibition [11, 25] was 14.1%. The inhibition [11, 26] was -1.82%, the inhibition ([12]; at 0.5 µM) was 7.83% (inactive) and the inhibition ([12]; measured here: BGB combination, at 0.5 µM) was -1.04%. It also gave an inhibition ([12]; measured here: BGB combination, at 5 µM) of -5.11%, an inhibition ([12]; measured here: cisplatin combination, at 0.5 µM) of 9.17% and an inhibition ([12]; measured here: cisplatin combination, at 5 µM) of 11.5%. For the same compound, the inhibition ([13]; BGB combination, concentration series, at 5 µM) was 22.9%, the inhibition ([13]; at 0.5 µM) was 12.5% (inactive) and the inhibition ([13]; cisplatin combination, concentration series, at 5 µM) was 17.8%. The inhibition ([14]; at 0.5 µM) was 40.8% (inactive), the inhibition ([14]; measured here: combo with BGB IC20, at 0.5 µM) was 29.7% and the inhibition ([14]; measured here: combo with cisplatin IC20, at 0.5 µM) was 52.2%. The inhibition ([15]; at 0.5 µM) was -12.2% (inactive), the inhibition ([15]; cisplatin combination, at 0.5 µM) was 3.06% and the inhibition ([15]; cisplatin combination, at 5 µM) was 6.23%. For the same compound, the inhibition ([15]; measured here: BGB IC40 combination 0.05 uM, at 0.05 µM) was -3.22%, the inhibition ([15]; single agent, at 5 µM) was -30% and the inhibition ([16]; at 0.5 µM) was 3.73% (inactive). For the same compound, the inhibition ([16]; cisplatin combo, at 5 µM) was 7.03%, the inhibition ([16]; measured here: BGB IC40 combination, at 0.05 µM) was -6.83% and the inhibition [16, 25] was 19.3%. For the same compound, the inhibition ([16]; single agent, at 5 µM) was -0.278%, the inhibition ([17]; at 0.5 µM) was -40.3% (inactive) and the inhibition [17, 23] was -43.6%. It also gave an inhibition [17, 24] of -38.6%, an inhibition ([17]; single agent, at 0.05 µM) of -1.31% and an inhibition ([17]; single agent, at 5 µM) of -32.2%.

Reference: PubChem BioAssay
